Values joined by “and” are separate entries in the source; they are usually repeats but may differ in a detail not shown here. Equal values may be shown once. Hit rate of the full screen: of about 5,500 compounds, about 2,000 (36%) were called active. Roughly 18% stayed inconclusive and do not appear here. Rule as the data show it: active = normalized growth mostly below about 0.91 (no sharp cut-off); inconclusive = no clear call, values can overlap the other calls; inactive = mostly above about 0.92. This is one part of the list.
Assay: chemical genetic growth profiling, strain panel (AID 1159580);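 also: tested at 20 µM; growth read once vehicle control cultures reached saturation at 30 °C; 1 = growth at the plate median or of vehicle wells; lower values mean less growth of the strain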
Settings: S. cerevisiae deletion strains, growth OD

Measured: normalized growth

COc1ccc(C(=O)/C=C/c2ccccc2)cc1
inactive: locus YAL021C, strain ccr4, stronger effect = lower value 1.01 | locus YAL026C, strain drs2, stronger effect = lower value 0.924 | locus YAL030W, strain snc1, stronger effect = lower value 0.951 | locus YBL061C, strain skt5, stronger effect = lower value 0.947 | locus YBR171W, strain sec66, stronger effect = lower value 0.939 | locus YBR229C, strain ROT2, stronger effect = lower value 0.991 | locus YBR231C, strain swc5, stronger effect = lower value 0.927 | locus YBR279W, strain paf1, stronger effect = lower value 0.951 | locus YCL069W, strain vba3, stronger effect = lower value 0.944 | locus YCR088W, strain abp1, stronger effect = lower value 0.965 | locus YDL005C, strain med2, stronger effect = lower value 0.992 | locus YDL035C, strain GPR1, stronger effect = lower value 0.921 | locus YDL040C, strain nat1, stronger effect = lower value 1.01 | locus YDL101C, strain DUN1, stronger effect = lower value 0.941 | locus YDL185W, strain tfp1, stronger effect = lower value 0.942 | locus YDR001C, strain nth1, stronger effect = lower value 0.982 | locus YDR069C, strain doa4, stronger effect = lower value 0.995 | locus YDR150W, strain NUM1, stronger effect = lower value 1.01 | locus YDR159W, strain sac3, stronger effect = lower value 0.956 | locus YDR162C, strain NBP2, stronger effect = lower value 0.965 | locus YDR195W, strain ref2 1.1 | locus YDR297W, strain sur2, stronger effect = lower value 0.939 | locus YDR334W, strain swr1, stronger effect = lower value 0.999 | locus YDR388W, stronger effect = lower value 0.955 | locus YEL037C, strain rad23, stronger effect = lower value 0.982 | locus YER015W, strain faa2, stronger effect = lower value 0.956 | locus YER111C, strain swi4, stronger effect = lower value 0.968 | locus YER167W, strain BCK2, stronger effect = lower value 0.994 | locus YFR010W, strain ubp6, stronger effect = lower value 0.96 | locus YGL167C, strain pmr1, stronger effect = lower value 0.971 | locus YHR013C, strain ard1, stronger effect = lower value 0.947 | locus YHR027C, strain rpn1, stronger effect = lower value 0.939 | locus YHR079C, strain IRE1 (second series), stronger effect = lower value 0.932 | locus YHR094C, strain hxt1, stronger effect = lower value 0.941 | locus YIL066C, strain RNR3, stronger effect = lower value 0.919 | locus YIL073C, strain SPO22, stronger effect = lower value 0.889 | locus YIL125W, strain kgd1, stronger effect = lower value 0.985 | locus YJL092W, strain hpr5, stronger effect = lower value 0.965 | locus YJL115W, strain asf1, stronger effect = lower value 0.984 | locus YJL134W, strain LCB3, stronger effect = lower value 0.99 | locus YJL154C, strain vps35, stronger effect = lower value 0.995 | locus YJL168C, strain set2, stronger effect = lower value 0.959 | locus YJL187C, strain SWE1 (second series), stronger effect = lower value 0.908
active: locus YBR009C, strain hhf1, stronger effect = lower value 0.825 | locus YBR021W, strain FUR4, stronger effect = lower value 0.782 | locus YBR023C, strain chs3, stronger effect = lower value 0.911 | locus YCL011C, strain gbp2, stronger effect = lower value 0.902 | locus YCL016C, strain dcc1, stronger effect = lower value 0.876 | locus YCL029C, strain bik1, stronger effect = lower value 0.822 | locus YCL061C, strain MRC1, stronger effect = lower value 0.846 | locus YDL074C, strain BRE1, stronger effect = lower value 0.738 | locus YDL192W, strain arf1, stronger effect = lower value 0.832 | locus YDR101C, strain arx1, stronger effect = lower value 0.867 | locus YDR137W, strain rgp1, stronger effect = lower value 0.845 | locus YDR318W, strain mcm21, stronger effect = lower value 0.798 | locus YDR335W, strain msn5, stronger effect = lower value 0.889 | locus YDR392W, strain spt3, stronger effect = lower value 0.194 | locus YDR502C, strain sam2, stronger effect = lower value 0.787 | locus YEL003W, strain gim4, stronger effect = lower value 0.856 | locus YEL061C, strain CIN8 (second series), stronger effect = lower value 0.844 | locus YER016W, strain bim1, stronger effect = lower value 0.91 | locus YER110C, stronger effect = lower value 0.873 | locus YER155C, strain BEM2 (second series), stronger effect = lower value 0.268 | locus YER155C, strain BEM2, stronger effect = lower value 0.686 | locus YGL078C, strain dbp3, stronger effect = lower value 0.906 | locus YGL086W, strain mad1, stronger effect = lower value 0.779 | locus YGL173C, strain kem1, stronger effect = lower value 0.889 | locus YGL227W, strain vid30, stronger effect = lower value 0.892 | locus YGL240W, strain doc1, stronger effect = lower value 0.762 | locus YGL248W, strain PDE1, stronger effect = lower value 0.824 | locus YGL253W, strain hxk2, stronger effect = lower value 0.908 | locus YGR135W, strain pre9, stronger effect = lower value 0.696 | locus YGR252W, strain gcn5, stronger effect = lower value 0.629 | locus YHR079C, strain IRE1, stronger effect = lower value 0.756 | locus YHR129C, strain ARP1, stronger effect = lower value 0.87 | locus YHR142W, strain chs7, stronger effect = lower value 0.767 | locus YHR200W, strain rpn10, stronger effect = lower value 0.866 | locus YIR030C, strain dcg1, stronger effect = lower value 0.888 | locus YJL095W, strain BCK1 (second series), stronger effect = lower value 0.886 | locus YJL095W, strain BCK1, stronger effect = lower value 0.544 and 0.84 | locus YJL129C, strain trk1, stronger effect = lower value 0.859 | locus YJL164C, strain tpk1, stronger effect = lower value 0.887 | locus YJL166W, strain qcr8, stronger effect = lower value 0.746
0.95 (inactive) and 0.812 (active): locus YHR030C, strain SLT2, stronger effect = lower value
